# Data from PubChem BioAssay.
# Active and inactive are the calls of the source. Rule as the data show it, unless noted: active = inhibition above about 80%; inactive = the rest.
# Key:
# [1] = LFS_MB_P medulloblastoma growth inhibition, cell-based, chromothripsis tumors, cisplatin or BGB combos (AID 1671449); conditions: LFS_MB_P medulloblastoma cells;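 also: cells exposed for 96 hours; 0% = vehicle DMSO and 100% = killing by high DMSO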
# [2] = HDN33 neuroblastoma growth inhibition, cell-based, chromothripsis tumors, cisplatin or BGB combos (AID 1671450); conditions: HDN33 neuroblastoma cells, stronger effect = higher value;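 also: cells exposed to compound for four days; 0% = vehicle DMSO and 100% = cell killing by high DMSO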
# [3] = ICB984 medulloblastoma cell growth inhibition, synergistic combos for chromothripsis tumors, cisplatin or BGB combos (AID 1671451; call rule not given here;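 also: cells exposed for 96 hours before readout; 0% = vehicle DMSO and 100% = killing by high DMSO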); conditions: ICB984 medulloblastoma cells, drug combinations, stronger effect = higher value
# [4] = LFS_MB_1R medulloblastoma cell growth inhibition, synergistic combos for chromothripsis tumors, cisplatin or BGB combos (AID 1671452); conditions: LFS_MB_1R medulloblastoma cells, stronger effect = higher value;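 also: cells exposed for 96 hours before readout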
# [5] = HTB85 osteosarcoma cell growth inhibition, synergistic combos for chromothripsis tumors, BGB or cisplatin IC20 combos (AID 1671453); conditions: HTB85 osteosarcoma cells, drug combinations, stronger effect = higher value;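 also: cells exposed for 96 hours before readout; 0% = vehicle DMSO and 100% = high DMSO killing control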
# [6] = CRL2098 osteosarcoma cell growth inhibition, synergistic combos for chromothripsis tumors, BGB or cisplatin IC20 combos (AID 1671454); conditions: CRL2098 osteosarcoma cells, drug combinations, stronger effect = higher value;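 also: cells exposed for 96 h before readout; 0% = vehicle DMSO and 100% = killing by high DMSO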
# [7] = HD-MB03 medulloblastoma cell growth inhibition, synergistic combos for chromothripsis tumors, BGB or cisplatin IC20 combos (AID 1671455; in the data active = inhibition above about 83%;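 also: 0% = vehicle DMSO and 100% = high DMSO as cytotoxic control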); conditions: HD-MB03 medulloblastoma cells, stronger effect = higher value
# [8] = UWB1.289 ovarian carcinoma cell growth inhibition, synergistic combos for chromothripsis tumors, BGB or cisplatin combos (AID 1671456); conditions: UWB1.289 ovarian carcinoma cells, stronger effect = higher value;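 also: cells exposed to compound for four days; 0% = vehicle DMSO and 100% = killing by high DMSO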
# [9] = LFS_MB_2R medulloblastoma cell growth inhibition, synergistic combos for chromothripsis tumors, cisplatin combos (AID 1671457); conditions: LFS_MB_2R medulloblastoma cells, stronger effect = higher value;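 also: cells exposed to compound for four days before readout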
# [10] = MDA-MB-436 breast carcinoma cell growth inhibition, synergistic combos for chromothripsis tumors, BGB or cisplatin combos (AID 1671458; call rule not given here;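 also: cells exposed for 96 hours; 0% = vehicle DMSO and 100% = killing by high DMSO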); conditions: MDA-MB-436 breast carcinoma growth inhibition, drug combinations, stronger effect = higher value
# [11] = UWB1.289_BRCA1 ovarian cancer growth, cell-based, BGB or cisplatin combinations (AID 1671459); conditions: UWB1.289 BRCA1 ovarian carcinoma, drug combinations, stronger effect = higher value
# [12] = human astrocyte viability loss, single and combined drugs, cytotoxicity control for chromothriptic childhood tumor combination screen, cell-based, BGB or cisplatin IC20 combos (AID 1671460); conditions: Human astrocytes, drug combinations, stronger effect = higher value;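 also: cells exposed to compounds for 96 hours before viability readout; 0% = vehicle and 100% = killing control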
# [13] = growth inhibition of BT084 medulloblastoma cells, cell-based, ICGC_MB145, cisplatin and BGB IC40 combos (AID 1671461); conditions: drug combinations, stronger effect = higher value;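 also: cells exposed to drugs for 96 hours; 0% = vehicle DMSO and 100% = high DMSO full killing control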
# [14] = growth inhibition of RCMB18 medulloblastoma cells, cell-based, cisplatin and BGB IC40 combos (AID 1671462); conditions: stronger effect = higher value;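 also: cells exposed to compound for four days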
# [15] = growth inhibition of CRL1545 osteosarcoma cells, cell-based, cisplatin and BGB IC20 combos (AID 1671464); conditions: stronger effect = higher value;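 also: cells exposed to compound for 96 hours before readout; 0% = vehicle DMSO and 100% = high DMSO killing control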
# [16] = measured here: combination with BGB IC40, at 0.05 µM
# [17] = measured here: with BGB IC20 combination, at 0.5 µM
# [18] = measured here: with cisplatin IC20 combination, at 0.5 µM
# [19] = measured here: combination with cisplatin, at 0.5 µM
# [20] = measured here: combination with cisplatin, at 5 µM
smiles,measurement,setting,value
O=c1[nH]c(=O)n(C2OC(CO)C(O)C2O)cc1F (stereo not drawn),inhibition,"[1]; at 0.5 µM, stronger effect = higher value",-2.55% (inactive)
same,inhibition,"[1]; measured here: combination with BGB IC20, at 0.005 µM",-22.7%
same,inhibition,"[1]; measured here: combination with BGB IC40, at 0.005 µM",-24.2%
same,inhibition,[1]; [16],-0.747%
same,inhibition,"[1]; measured here: combination with cisplatin, at 0.5 µM, stronger effect = higher value",-21.6%
same,inhibition,"[1]; measured here: combination with cisplatin, at 5 µM, stronger effect = higher value",22.1%
same,inhibition,"[2]; BGB combo, at 5 µM",98.3%
same,inhibition,[2]; at 0.5 µM,71.5% (inactive)
same,inhibition,"[2]; cisplatin combo, at 5 µM",97.9%
same,inhibition,[2]; [17],69.4%
same,inhibition,[2]; [18],68.6%
same,inhibition,"[2]; single agent, at 5 µM",98.1%
same,inhibition,"[3]; BGB IC20 combo, at 0.005 µM",26.6%
same,inhibition,"[3]; BGB IC40 combo, at 0.005 µM",32%
same,inhibition,"[3]; BGB IC40 combo, at 0.05 µM",86.4%
same,inhibition,[3]; at 0.5 µM,-9.47% (inactive)
same,inhibition,"[3]; cisplatin combo, at 0.05 µM",86.4%
same,inhibition,"[3]; cisplatin combo, at 0.5 µM",-24.4%
same,inhibition,"[3]; cisplatin combo, at 5 µM",-10.9%
same,inhibition,"[3]; measured here: 5 uM single agent, at 5 µM",-6.81%
same,inhibition,[4]; at 0.5 µM,-13.3% (inactive)
same,inhibition,[4]; [16],-3.21%
same,inhibition,[4]; [19],-2.35%
same,inhibition,[4]; [20],44.8%
same,inhibition,[5]; at 0.5 µM,22% (inactive)
same,inhibition,"[5]; measured here: with BGB IC20, at 0.5 µM",-3.46%
same,inhibition,"[5]; measured here: with BGB IC20, at 5 µM",59.1%
same,inhibition,"[5]; measured here: with cisplatin IC20, at 0.5 µM",26.3%
same,inhibition,"[5]; measured here: with cisplatin IC20, at 5 µM",57.2%
same,inhibition,"[5]; single agent, at 5 µM",76.2%
same,inhibition,[6]; at 0.5 µM,-23.1% (inactive)
same,inhibition,"[6]; measured here: combination with BGB at IC20, at 0.5 µM",-14.1%
same,inhibition,"[6]; measured here: combination with cisplatin at IC20, at 0.5 µM",-20.6%
same,inhibition,[7]; at 0.5 µM,66.9% (inactive)
same,inhibition,"[7]; measured here: combo with BGB at IC20, at 0.5 µM",71.1%
same,inhibition,"[7]; measured here: combo with cisplatin at IC20, at 0.5 µM",54%
same,inhibition,[8]; at 0.5 µM,33.5% (inactive)
same,inhibition,"[8]; measured here: inhibition with BGB combination, at 0.05 µM",-10.9%
same,inhibition,"[8]; measured here: inhibition with cisplatin combination, at 0.05 µM",10.1%
same,inhibition,[9]; at 0.5 µM,-12.7% (inactive)
same,inhibition,[9]; [19],-4.31%
same,inhibition,[9]; [20],6.83%
same,inhibition,[10]; at 0.5 µM,45.1% (inactive)
same,inhibition,"[10]; measured here: BGB combination, at 0.5 µM",27.6%
same,inhibition,"[10]; measured here: BGB combination, at 5 µM",83.1%
same,inhibition,"[10]; measured here: cisplatin combination, at 0.5 µM",39.9%
same,inhibition,"[10]; measured here: cisplatin combination, at 5 µM",86.1%
same,inhibition,"[11]; BGB combination, concentration series, at 5 µM",110%
same,inhibition,[11]; at 0.5 µM,40.6% (inactive)
same,inhibition,"[11]; cisplatin combination, concentration series, at 5 µM",118%
same,inhibition,[12]; at 0.5 µM,57.3% (inactive)
same,inhibition,"[12]; measured here: combo with BGB IC20, at 0.5 µM",56.2%
same,inhibition,"[12]; measured here: combo with cisplatin IC20, at 0.5 µM",38.9%
same,inhibition,[13]; at 0.5 µM,-22.9% (inactive)
same,inhibition,"[13]; cisplatin combination, at 0.5 µM",-18.4%
same,inhibition,"[13]; cisplatin combination, at 5 µM",-1.49%
same,inhibition,"[13]; measured here: BGB IC40 combination 0.05 uM, at 0.05 µM",2.24%
same,inhibition,"[13]; single agent, at 5 µM",11.9%
same,inhibition,[14]; at 0.5 µM,33.4% (inactive)
same,inhibition,"[14]; cisplatin combo, at 5 µM",75.4%
same,inhibition,"[14]; measured here: BGB IC40 combination, at 0.05 µM",14.4%
same,inhibition,[14]; [19],45.3%
same,inhibition,"[14]; single agent, at 5 µM",63.7%
same,inhibition,[15]; at 0.5 µM,82.5% (active)
same,inhibition,[15]; [17],77.3%
same,inhibition,[15]; [18],85.1%
same,inhibition,"[15]; single agent, at 0.05 µM",57.8%
same,inhibition,"[15]; single agent, at 5 µM",99.7%
